Screening data from PubChem.
Only some compounds are listed: those with a hit (about 1.6% of all), similar ones and a draw of the others.
sEH act – soluble epoxide hydrolase (human) activation; 91,000 tested, 0.04% active; purified human sEH enzymatic activity, activator screen; AID 717; activation, % at 2 µM; in the data active means activation above about 37%
PLAP activator – activates human placental alkaline phosphatase | 96,000 tested, 1.2% active | activation fold at 20 µM | AID 696 | P05187 | purified PLAP enzyme, luminescent substrate read-out; hits give high values; in the data active means activation fold above about 2
sEH inhibitor – soluble epoxide hydrolase (human) inhibition | P34913 | recombinant human sEH enzymatic activity assay | inhibition, % at 2 µM | 91,000 tested, 0.34% active; in the data active means inhibition above about 80%
EphB4 antag – antagonists of human EphB4-ephrin-B2 interaction; inhibition, % at 7 µM; EphB4 LBD / TNYL-RAW-Alexa532 peptide, fluorescence polarization; 97,000 tested, 0.15% active; P54760;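 active means inhibition above the screen-wide mean inhibition plus 3 SD, cut at about 15% in these data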;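 further: 0% = DMSO wells and 100% = excess unlabeled TNYL-RAW peptide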
PTPN22 inh 2 – inhibitors of human LYP (PTPN22) phosphatase; recombinant LYP catalytic domain, DiFMUP fluorescence; 96,000 tested, 0.21% active; AID 640; inhibition, % at 2 µM; Q9Y2R2;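 active means inhibition at 2 µM at or above a set limit, the screen mean plus 3 SD, cut at about 24% in these data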;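 further: 0% = DMSO with enzyme and 100% = enzyme fully blocked by orthovanadate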
Target sequence (Q9Y2R2 whole entry, looked up, the tested form may be a part): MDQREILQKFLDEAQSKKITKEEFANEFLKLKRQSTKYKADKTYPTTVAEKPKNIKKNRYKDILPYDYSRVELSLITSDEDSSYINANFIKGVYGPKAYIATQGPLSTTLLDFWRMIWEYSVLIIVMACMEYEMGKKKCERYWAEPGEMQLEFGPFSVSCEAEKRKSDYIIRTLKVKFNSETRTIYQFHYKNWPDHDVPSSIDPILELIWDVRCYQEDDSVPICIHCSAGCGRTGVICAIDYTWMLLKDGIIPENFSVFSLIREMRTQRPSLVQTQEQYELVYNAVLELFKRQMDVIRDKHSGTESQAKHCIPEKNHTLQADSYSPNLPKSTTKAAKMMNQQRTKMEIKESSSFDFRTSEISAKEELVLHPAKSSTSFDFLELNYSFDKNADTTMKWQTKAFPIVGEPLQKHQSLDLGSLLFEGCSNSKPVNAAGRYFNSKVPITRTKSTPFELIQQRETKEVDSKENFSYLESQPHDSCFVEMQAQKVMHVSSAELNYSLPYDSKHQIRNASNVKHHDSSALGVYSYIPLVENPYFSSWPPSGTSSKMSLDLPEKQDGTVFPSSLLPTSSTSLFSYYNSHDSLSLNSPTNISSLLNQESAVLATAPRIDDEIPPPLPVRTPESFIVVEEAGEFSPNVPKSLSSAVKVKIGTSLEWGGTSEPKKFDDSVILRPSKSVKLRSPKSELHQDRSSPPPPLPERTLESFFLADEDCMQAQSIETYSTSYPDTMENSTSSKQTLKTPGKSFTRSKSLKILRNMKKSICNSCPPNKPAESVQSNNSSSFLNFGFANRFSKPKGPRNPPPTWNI
LYP act – LYP (human) phosphatase activation; Q9Y2R2; activation, % at 2 µM; recombinant LYP, DiFMUP fluorescence; 0 = plate median, 100 = signal doubled; AID 697; 96,000 tested, 0.11% active;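 active means activation at 2 µM above a set limit, the mean plus 5 SD, cut at about 37% in these data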
* marks the source's active call; other numbers are inactive results; . = no result given.

SMILES	sEH act	PLAP activator	sEH inhibitor	EphB4 antag	PTPN22 inh 2	LYP act
CCCc1cc(Nc2cccc(OCC)c2)n2ncnc2n1	-9	2*	10	-5	10	-10
CCCCSc1nc(C)cc(C)c1S(=O)(=O)c1ccccc1C	4	0.8	-4	1	16	-12
Cc1cc(-c2ccccc2)nc(N2CCC(C(=O)NCc3ccccc3Cl)CC2)n1	-82	.	82*	2	-2	1
CC1=Nn2c(nc(-c3ccccc3)c2-c2ccccc2)NC(=O)C1Br (stereo unspecified)	4	1.9	-10	-1	6	-4
CCN(CC(=O)Nc1ccc2c(c1)OC(F)(F)O2)Cc1nc2ccccc2c(=O)[nH]1	12	.	-14	9	-7	8
O=C(NCCC1=CCCCC1)C1CCN(c2nc3ccccc3o2)CC1	-85	1.2	85*	3	1	-1
O=C(Nc1cccnc1)C1CC(c2ccccc2O)=NO1 (stereo unspecified)	7	2*	-5	-1	-3	2
CC1CCCN(C(=O)CSc2cnc3ccccc3n2)C1 (stereo unspecified)	8	0.8	-5	3	-5	6
O=C(Cc1cn2ccsc2n1)Nc1nc2c(s1)CN(Cc1ccccc1)CC2	.	1.7	.	.	.	.
CCNC(=O)C1CC(=O)N(CC)C(=Nc2cc(Cl)c(O)c(Cl)c2)S1 (stereo unspecified)	-7	0.8	9	3	-7	4
Cn1c(C(=O)N2CCCC(C(=O)NCCCSC3CCCCC3)C2)cc2sccc21 (stereo unspecified)	-92	1.5	92*	2	-3	0
Cc1cc(NC(c2ccc(Cl)cc2)c2ccc3cccnc3c2O)no1 (stereo unspecified)	3	2*	-4	16*	4	0
CCOC(=O)CCCCC(=O)c1[nH]c(=O)[nH]c1CSc1nc(C)cc(=O)[nH]1	.	2.2*	.	.	.	.
O=C(CSc1nnc(CCc2nc3ccccc3[nH]2)n1-c1ccccc1)NCc1ccco1	21	2*	-21	-1	-7	5
Cc1ccc(NC(=O)c2ccccc2Cl)c(Cl)c1	-11	1	13	7	5	-2
CCC(C)NC(=O)CN(c1ccc2c(c1)OCO2)S(=O)(=O)c1c(C)n[nH]c1C (stereo unspecified)	.	2.2*	.	4	-17	13
CCOC(=O)c1[nH]c(=O)[nH]c1COC(=O)c1cc2ccccc2o1	-8	2.2*	8	6	-1	-4
O=C(CSc1nc(C2CCCCC2)n(-c2ccccc2)n1)NCCN1C(=O)CSC1=O	1	2*	2	0	-1	-2
COc1ccc2ccccc2c1C(O)c1nccn1C (stereo unspecified)	11	2*	-10	8	-5	4
Cc1ccc(S(=O)(=O)N2CCN(C(=O)CSc3nc4ccccc4c(=O)[nH]3)CC2)cc1	-10	.	11	-3	12	-11
CC1(C)Oc2ccc3ccc(=O)oc3c2/C(=C/NCCN/C=C2\C(=O)C(C)(C)Oc3ccc4ccc(=O)oc4c32)C1=O	5	1.2	-4	0	0	3
CNc1nc(C)c(C(=O)c2ccc(Cl)cc2)s1	19	0.9	-17	2	-10	7
COCc1cc(=O)[nH]c(/N=C(\N)Nc2cccc(C)c2)n1	-1	2.4*	3	-2	-2	-1
Cc1ccc2nc(SCc3ccc([N+](=O)[O-])cc3)[nH]c2c1	-8	1.2	7	7	-16	20
COc1ccc(OCC(=O)Nc2ccccc2OC)cc1	.	0.9	.	.	.	.
SMILES	sEH act	PLAP activator	sEH inhibitor	EphB4 antag	PTPN22 inh 2	LYP act
Cc1ccc2nc(SCC(=O)Nc3cccc([N+](=O)[O-])c3)[nH]c2c1	6	1.2	-3	-7	5	-2
Cn1c(N2CCC(C(N)=O)CC2)nc2c1c(=O)n(Cc1ccc(Br)cc1)c(=O)n2C	-6	.	4	-5	-11	8
COc1cc2cc(CN(Cc3nnnn3Cc3ccccc3)CC3CCCO3)c(=O)[nH]c2cc1OC (stereo unspecified)	7	1.7	-6	-10	8	-8
O=C(Nc1nc2ccccc2[nH]1)C1CCCO1 (stereo unspecified)	.	2.5*	.	.	.	.
COc1ccc(CCNC(=O)C2CCN(Cc3nc(-c4ccccc4F)oc3C)CC2)cc1OC	-17	1.7	17	0	-2	-1
Cc1ccc(C)c(OCC(=O)N/N=C/c2c(C)nn(-c3ccccc3)c2Cl)c1	-5	1.3	4	-2	28*	-29
CCOC(=O)c1c(C)nc2sc3c(c2c1-c1ccc(OC)cc1)NC(c1ccc(OC)cc1)NC3=O (stereo unspecified)	-2	1.4	4	3	17	-15
O=C(Cn1cnc2ccccc21)OCC(=O)N1CCc2ccccc2C1	.	1	.	.	.	.
Cn1c(=O)c2c(nc(CN3CCN(C(=O)c4ccco4)CC3)n2CCCc2ccccc2)n(C)c1=O	8	1.4	-9	3	-3	3
Cc1ccc2nc(CSc3nc(C)ccc3C#N)[nH]c2c1	6	2.2*	-4	13	11	-9
CCOC(=O)CCCCC(=O)c1[nH]c(=O)[nH]c1CSc1nc(C)cc(C)n1	-7	2*	6	-7	-3	2
O=C(/C=C/c1ccccc1Cl)NCc1ccccc1	-40	0.9	39	16*	0	3
COc1ccccc1OC(=O)CN1C(=O)c2ccccc2C1=O	-10	1.1	9	-4	9	-6
Cc1ccc2c(Cl)cc(Cl)c(OCC(=O)NC(=O)NCc3ccco3)c2n1	1	1	1	2	3	0
O=C(COc1ccccc1CNCc1ccccc1)Nc1ccccc1	7	2.6*	-6	-2	-1	3
COC(=O)c1ccc(NC(=O)CN2CCN(c3cccc(Cl)c3)CC2)cc1	5	1	-2	17*	0	1
CCOC(=O)Cc1csc(NC(=O)CN2C(=O)c3ccccc3S2(=O)=O)n1	.	2.3*	.	.	.	.
Cc1ccc(NC(=S)NCCN2CCOCC2)cc1C	38*	1	-35	3	20	-17
CCC1C(=O)N(c2nc(C)cc(C)n2)N=C1C (stereo unspecified)	7	1.2	-8	1	10	-8
CCN(CC(=O)NCc1ccc(F)cc1)Cc1nc2cc(Cl)ccc2c(=O)[nH]1	1	2.7*	-2	0	11	-10
CN1CCN(Cc2cc(COCc3ccccc3)c3cccnc3c2O)CC1	-2	2.2*	2	4	13	-16
CCCOc1cccc(/C=N/NC(=O)c2csc(C)c2C)c1	-86	1.1	86*	-2	-1	-1
